Experimental data as given in PubChem BioAssay AID1159580 (chemical genetic matrix, 2015).
“And” between values parts separate entries of the source, which are not always exact repeats. Identical values can stand only once. In all, about 5,500 compounds went through this assay and about 2,000 (36%) were called active. Inconclusive results (about 18%) are left out. No stated cut-off is given here; in the data, active means normalized growth mostly below about 0.91 (no sharp cut-off); inconclusive means no clear call, values can overlap the other calls; inactive means mostly above about 0.92. The list shows a part of the results.

Test: chemical genetic growth profiling, strain panel (AID 1159580);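 further: tested at 20 µM; growth read once vehicle control cultures reached saturation at 30 °C; 1 = growth at the plate median or of vehicle wells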
Conditions: S. cerevisiae deletion strains, growth OD

Measured: normalized growth

COC(=O)C[C@H]1C(C)(C)[C@@H](OC(C)=O)[C@@H]2CC3C4CC(=O)O[C@@H](c5ccoc5)[C@]4(C)CCC3[C@@]1(C)C2=O (some centres not stated)
inactive: locus YAL013W, strain DEP1, stronger effect = lower value 1 | locus YAL021C, strain ccr4, stronger effect = lower value 0.979 | locus YAL026C, strain drs2, stronger effect = lower value 1.01 | locus YAL030W, strain snc1, stronger effect = lower value 1 | locus YBL061C, strain skt5, stronger effect = lower value 1.02 | locus YBR009C, strain hhf1, stronger effect = lower value 0.988 | locus YBR021W, strain FUR4, stronger effect = lower value 0.965 | locus YBR023C, strain chs3, stronger effect = lower value 1.02 | locus YBR171W, strain sec66, stronger effect = lower value 1.03 | locus YBR229C, strain ROT2, stronger effect = lower value 0.999 | locus YBR231C, strain swc5, stronger effect = lower value 1.01 | locus YBR279W, strain paf1, stronger effect = lower value 1.01 | locus YCL011C, strain gbp2, stronger effect = lower value 1 | locus YCL016C, strain dcc1, stronger effect = lower value 1.01 | locus YCL029C, strain bik1, stronger effect = lower value 0.973 | locus YCL069W, strain vba3, stronger effect = lower value 1.01 | locus YCR088W, strain abp1, stronger effect = lower value 1.01 | locus YDL005C, strain med2, stronger effect = lower value 1.01 | locus YDL035C, strain GPR1, stronger effect = lower value 0.995 | locus YDL040C, strain nat1, stronger effect = lower value 1.01 | locus YDL074C, strain BRE1, stronger effect = lower value 0.985 | locus YDL101C, strain DUN1, stronger effect = lower value 1.02 | locus YDL134C, strain PPH21, stronger effect = lower value 1.04 | locus YDL185W, strain tfp1, stronger effect = lower value 1.02 | locus YDL192W, strain arf1, stronger effect = lower value 0.989 | locus YDR001C, strain nth1, stronger effect = lower value 1.01 | locus YDR069C, strain doa4, stronger effect = lower value 1.01 | locus YDR101C, strain arx1, stronger effect = lower value 0.996 | locus YDR137W, strain rgp1, stronger effect = lower value 1.01 | locus YDR159W, strain sac3, stronger effect = lower value 1.03 | locus YDR162C, strain NBP2, stronger effect = lower value 1.01 | locus YDR195W, strain ref2 0.98 | locus YDR297W, strain sur2, stronger effect = lower value 0.999 | locus YDR318W, strain mcm21, stronger effect = lower value 1.01 | locus YDR334W, strain swr1, stronger effect = lower value 1.01 | locus YDR335W, strain msn5, stronger effect = lower value 1.04 | locus YDR388W, stronger effect = lower value 1.02 | locus YDR392W, strain spt3, stronger effect = lower value 1.02 | locus YDR502C, strain sam2, stronger effect = lower value 1.04 | locus YEL003W, strain gim4, stronger effect = lower value 1.01 | locus YEL037C, strain rad23, stronger effect = lower value 1.01 | locus YEL061C, strain CIN8 (second series), stronger effect = lower value 1.01 | locus YEL061C, strain CIN8, stronger effect = lower value 0.995 | locus YER015W, strain faa2, stronger effect = lower value 1 | locus YER016W, strain bim1, stronger effect = lower value 1.01 | locus YER110C, stronger effect = lower value 1.02 | locus YER111C, strain swi4, stronger effect = lower value 1.02 | locus YER155C, strain BEM2 (second series), stronger effect = lower value 1.03 | locus YER155C, strain BEM2, stronger effect = lower value 1 | locus YER167W, strain BCK2, stronger effect = lower value 0.996 | locus YFR010W, strain ubp6, stronger effect = lower value 1 | locus YGL078C, strain dbp3, stronger effect = lower value 1.01 | locus YGL086W, strain mad1, stronger effect = lower value 1.01 | locus YGL167C, strain pmr1, stronger effect = lower value 1.02 | locus YGL173C, strain kem1, stronger effect = lower value 1.02 | locus YGL227W, strain vid30, stronger effect = lower value 1.02 | locus YGL240W, strain doc1, stronger effect = lower value 1.03 | locus YGL248W, strain PDE1, stronger effect = lower value 1.04 | locus YGL253W, strain hxk2, stronger effect = lower value 1.01 | locus YGR135W, strain pre9, stronger effect = lower value 1.07 | locus YGR252W, strain gcn5, stronger effect = lower value 1.05 | locus YHR013C, strain ard1, stronger effect = lower value 1.02 | locus YHR027C, strain rpn1, stronger effect = lower value 1.02 | locus YHR030C, strain SLT2, stronger effect = lower value 0.994 and 1.02 | locus YHR079C, strain IRE1 (second series), stronger effect = lower value 1.01 | locus YHR079C, strain IRE1, stronger effect = lower value 1.01 | locus YHR094C, strain hxt1, stronger effect = lower value 1.01 | locus YHR129C, strain ARP1, stronger effect = lower value 1.01 | locus YHR142W, strain chs7, stronger effect = lower value 0.997 | locus YHR200W, strain rpn10, stronger effect = lower value 1 | locus YIL066C, strain RNR3, stronger effect = lower value 0.997 | locus YIL073C, strain SPO22, stronger effect = lower value 1.01 | locus YIL125W, strain kgd1, stronger effect = lower value 1 | locus YIR030C, strain dcg1, stronger effect = lower value 1.01 | locus YJL092W, strain hpr5, stronger effect = lower value 1.01 | locus YJL095W, strain BCK1 (second series), stronger effect = lower value 1 | locus YJL095W, strain BCK1, stronger effect = lower value 1.04 and 1.01 | locus YJL115W, strain asf1, stronger effect = lower value 1.01 | locus YJL129C, strain trk1, stronger effect = lower value 1.01 | locus YJL134W, strain LCB3, stronger effect = lower value 0.99 | locus YJL154C, strain vps35, stronger effect = lower value 1 | locus YJL164C, strain tpk1, stronger effect = lower value 1 | locus YJL166W, strain qcr8, stronger effect = lower value 0.999 | locus YJL168C, strain set2, stronger effect = lower value 1.02 | locus YJL187C, strain SWE1 (second series), stronger effect = lower value 1.05 | locus YJR066W, strain TOR1, stronger effect = lower value 0.963 | locus YKL009W, strain mrt4, stronger effect = lower value 0.998 | locus YKL068W, stronger effect = lower value 1.01 | locus YKL085W, strain MDH1 (second series), stronger effect = lower value 1 | locus YKL085W, strain MDH1, stronger effect = lower value 1 | locus YKL160W, strain elf1, stronger effect = lower value 1.02 | locus YKL190W, strain CNB1, stronger effect = lower value 1 | locus YKR001C, strain vps1, stronger effect = lower value 0.995 | locus YKR026C, strain gcn3, stronger effect = lower value 1.01 | locus YKR091W, strain srl3, stronger effect = lower value 1.01 | locus YLL001W, strain dnm1, stronger effect = lower value 1.01 | locus YLL026W, stronger effect = lower value 1 | locus YLL041C, strain sdh2, stronger effect = lower value 1 | locus YLR027C, strain aat2, stronger effect = lower value 0.999 | locus YLR039C, strain RIC1, stronger effect = lower value 0.993 | locus YLR058C, strain SHM2, stronger effect = lower value 1.02 | locus YLR102C, strain apc9, stronger effect = lower value 1.02 | locus YLR113W, strain HOG1, stronger effect = lower value 0.988 | locus YLR221C, strain rsa3, stronger effect = lower value 0.999 | locus YLR258W, strain gsy2, stronger effect = lower value 1.01 | locus YLR262C, strain YPT6 (second series), stronger effect = lower value 0.955 | locus YLR268W, strain sec22, stronger effect = lower value 0.985 | locus YLR320W, strain mms22, stronger effect = lower value 1.02 | locus YLR342W, strain FKS1, stronger effect = lower value 1 | locus YLR357W, strain rsc2, stronger effect = lower value 1.03 | locus YLR370C, strain arc18, stronger effect = lower value 1.02 | locus YLR371W, strain rom2, stronger effect = lower value 0.989 | locus YLR384C, strain iki3, stronger effect = lower value 1.02 | locus YLR418C, strain cdc73, stronger effect = lower value 1.04 | locus YML016C, strain PPZ1, stronger effect = lower value 1.01 | locus YML032C, strain rad52, stronger effect = lower value 0.994 | locus YML120C, strain ndi1, stronger effect = lower value 1.02 | locus YML124C, strain tub3, stronger effect = lower value 1.01 | locus YMR058W, strain fet3, stronger effect = lower value 1.01 | locus YMR078C, strain ctf18, stronger effect = lower value 1.02 | locus YMR125W, strain sto1, stronger effect = lower value 1.01 | locus YMR129W, stronger effect = lower value 0.999 | locus YMR205C, strain PFK2, stronger effect = lower value 1 | locus YMR223W, strain ubp8, stronger effect = lower value 1.01 | locus YMR231W, strain pep5, stronger effect = lower value 1.01 | locus YMR307W, strain GAS1, stronger effect = lower value 0.876 | locus YNL067W, strain RPL9B, stronger effect = lower value 1.05 | locus YNL071W, strain lat1, stronger effect = lower value 1.02 | locus YNL183C, strain NPR1, stronger effect = lower value 0.981 | locus YNL209W, strain ssb2, stronger effect = lower value 0.996 | locus YNL233W, strain BNI4, stronger effect = lower value 0.988 | locus YNL248C, strain rpa49, stronger effect = lower value 1 | locus YNL250W, strain rad50, stronger effect = lower value 1.04 | locus YNL271C, strain bni1, stronger effect = lower value 1.01 | locus YNL298W, strain CLA4, stronger effect = lower value 1.01 | locus YNL307C, strain MCK1, stronger effect = lower value 1.03 | locus YNL322C, strain KRE1 (second series), stronger effect = lower value 1.02 | locus YNR049C, strain mso1, stronger effect = lower value 0.996 | locus YNR052C, strain pop2, stronger effect = lower value 1.04 | locus YOL012C, strain htz1 0.967 | locus YOL147C, strain pex11, stronger effect = lower value 1.01 | locus YOR001W, strain rrp6, stronger effect = lower value 1.01 | locus YOR061W, strain CKA2, stronger effect = lower value 0.992 | locus YOR069W, strain VPS5, stronger effect = lower value 1 | locus YOR070C, strain gyp1, stronger effect = lower value 1.01 | locus YOR080W, strain dia2, stronger effect = lower value 1.01 | locus YOR083W, strain WHI5, stronger effect = lower value 1.02 | locus YOR106W, strain vam3, stronger effect = lower value 0.988 | locus YOR136W, strain idh2, stronger effect = lower value 1.02 | locus YOR144C, strain elg1, stronger effect = lower value 1.02 | locus YOR184W, strain ser1, stronger effect = lower value 0.973 | locus YOR231W, strain MKK1, stronger effect = lower value 1.01 | locus YOR265W, strain rbl2, stronger effect = lower value 1.01 | locus YOR270C, strain vph1, stronger effect = lower value 0.902 | locus YOR290C, strain snf2, stronger effect = lower value 1.02 | locus YOR316C, strain cot1, stronger effect = lower value 1.02 | locus YPL051W, strain arl3, stronger effect = lower value 1.02 | locus YPL078C, strain atp4, stronger effect = lower value 1.03 | locus YPL106C, strain sse1, stronger effect = lower value 1.02 | locus YPL240C, strain hsp82, stronger effect = lower value 1 | locus YPL241C, strain CIN2, stronger effect = lower value 0.988 | locus YPL256C, strain CLN2, stronger effect = lower value 0.996 | locus YPR119W, strain clb2, stronger effect = lower value 1.01 | locus YPR141C, strain kar3, stronger effect = lower value 1.01 | locus YPR163C, strain tif3, stronger effect = lower value 1.03 | locus YPR167C, strain met16, stronger effect = lower value 1.02 | strain wtn01, stronger effect = lower value 1
